From PubChem BioAssay AID432 (Sanford-Burnham Center for Chemical Genomics, 2006)
Among all 64,000 compounds or so, about 15 (0.02%) were called active. No rule for the calls is given here. The list is a sample of the results. Measured potencies and affinities stand elsewhere.

Biological target: Bcl-2-related protein A1 (Mus musculus) (UniProt Q07440)
Test: displacement of Bid BH3 peptide from Bfl-1 – biochemical, fluorescence polarization, FITC-Bid, mouse, primary screen (AID 432)
Conditions: at 20 µM, hits give high values

Chain of Bcl-2-related protein A1 (Mus musculus) (Q07440 whole entry, looked up): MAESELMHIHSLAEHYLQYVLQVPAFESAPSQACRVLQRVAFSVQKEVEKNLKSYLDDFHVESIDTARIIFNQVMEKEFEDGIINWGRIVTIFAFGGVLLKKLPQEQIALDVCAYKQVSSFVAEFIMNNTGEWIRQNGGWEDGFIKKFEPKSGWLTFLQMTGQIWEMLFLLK

displacement, inactive:
CCCN(c1ccc(C(C)C)cc1)S(=O)(=O)c1c(C)noc1C -2%
COC(=O)Nc1ccc2c(c1)ncn2C1CCCCC1 -3.2%
Brc1ccccc1-c1nnc(CSc2nncn2-c2ccccc2)o1 -1.8%
CCCCC(CC)CNC(=O)c1ccc2c(c1)OCO2 (configuration not stated) 0.7%
CC1CC(C)CN(Cc2nc3c(c(=O)n(C)c(=O)n3C)n2CCN2CCOCC2)C1 (configuration not stated) 29.2%
Cc1ccc(S(=O)(=O)N(C)CCCC(=O)n2nc(C)cc2C)cc1 7%
COc1ccc(C2CCN(Cc3cccnc3)CC2O)cc1 (configuration not stated) -8.7%
CCOC(=O)N1CCC(NC(=O)CN2C(=O)CSc3ncccc32)CC1 3.4%
Cc1ccc(S(=O)(=O)c2cc3c(=O)n4ccccc4nc3n(CC3CCCO3)c2=N)cc1C (configuration not stated) -14.7%
Cc1cc(NCc2ccc(F)cc2Cl)n2nnnc2n1 -1.6%
Cc1c(N(C)C(=O)C23CC4CC(CC(C4)C2)C3)c(=O)n(-c2ccccc2)n1C -6%
CC1(C)NC(=O)N(c2ccccc2Cl)C1(C)NO (configuration not stated) -2.3%
CCOC(=O)N1CCC(c2cc(=O)n3[nH]c(-c4ccccc4)cc3n2)CC1 5.1%
CCOC(=O)c1ccc(NC(=O)CC2C(=O)N(c3cccc(OC)c3)C(=O)N2CCOC)cc1 (configuration not stated) -1.5%
O=C(c1cc2c(s1)CCCCC2)N1CCN(c2ncccn2)CC1 8.4%
O=C(CN1CCN(c2ccc(F)cc2)CC1)N1CCOCC1 -2.4%
COc1nc(N(C)C)nc(N(OC)S(=O)(=O)c2ccccc2Cl)n1 3.7%
CCC(C)c1c(O)nc(SCC(=O)c2ccccc2)[nH]c1=O (configuration not stated) -7.8%
Cc1ccc(S(=O)(=O)NC(=O)COc2ccccc2C(N)=O)cc1 -4.3%
COc1ccccc1-c1nc(C#N)c(N2CCN(C(c3ccccc3)c3ccccc3)CC2)o1 -2.4%
CC(C)OCCCNC(=O)c1sc(=S)n(C)c1N 10.9%
CCOC(=O)C1CCN(CC(=O)Nc2c(C(=O)OC)[nH]c3ccccc23)CC1 -7%
CCOc1cc2c(cc1OCC)C(C(=O)O)C(c1cc(Br)c(O)c(OC)c1)N(C)C2=O (configuration not stated) 6.3%
CCSCCNC(=O)c1cc(-n2cnnc2)ccc1Cl 3%
CCOC(=O)c1oc2cccc(O)c2c1CN(Cc1ccccc1)C(C)=O 1.2%
O=C(CCC(=O)N(CC(=O)NC1CCCCC1)Cc1ccco1)Nc1nccs1 -3.5%
CSc1nc(-c2ccccc2O)nc(-c2ccccc2O)n1 4.5%
NC(=O)CSc1nnc(-c2ccc(S(=O)(=O)N3CCCC3)cc2)n1Cc1ccco1 -5.3%
CC1CCN(CCCNC(=O)c2cc3sccc3n2C)CC1 1.5%
CCN1CCN(CC(=O)Nc2c(C(=O)OC)[nH]c3cccc(Cl)c23)CC1 -4.1%
O=C(O)c1ccc(NS(=O)(=O)c2ccc(Cl)cc2)cc1 -8.2%
CCn1c(SCC(=O)OC)nc2sc3c(c2c1=O)CCC3 2.2%
CCn1c(SC(C)C(=O)O)nc2sc3c(c2c1=O)CCC3 (configuration not stated) 22.5%
Cn1c(=O)c2ncn(CC(=O)NCCC3=CCCCC3)c2n(C)c1=O -18.3%
COCCCNC(=O)Cn1cc2c(n1)CCCCC2 5%
O=C(c1cccc(S(=O)(=O)N2CCCCC2)c1)N1CCOCC1 -1.1%
CS(=O)(=O)c1nc(-c2ccccc2)cc(C(F)(F)F)n1 37.1%
COc1ccc(-c2cc(C(F)(F)F)nc(NC3CCCC3)n2)cc1OC -2.6%
CCOC(=O)Nc1c(O)ccc2oc(C)c(-c3ccccc3)c12 1.9%
Cc1ccc(C)c(-n2nnnc2SCC(=O)NCCC2=CCCCC2)c1 8.5%
CCc1ccccc1NC1=NCC(=O)N1C1CCCCC1 0.4%
Cc1ccc(CN2C(=O)CCC2C(=O)NC2CCCC2)cc1 (configuration not stated) -12%
Cc1cc(NC(=O)Nc2cccc3ccccc23)no1 -1.4%
Cc1cc(O)ccc1Nc1nc2ccccc2nc1Nc1ccc(O)cc1C -1.4%
CN1CCN(C2=C(Cl)C(=O)N(c3cccc(Cl)c3)C2=O)CC1 32.3%
CN1CCN(C2=C(Cl)C(=O)N(c3ccc(Cl)cc3)C2=O)CC1 49.4%
CCSc1nnc(NC(=O)C(C)C)s1 0.1%
CCSc1nnc(NC(=O)C(C)(C(F)(F)F)C(F)(F)F)s1 -5.7%
Cc1ccc(C2C(C#N)=C(N)SC(N)=C2C#N)c(C)c1 -31.9%
NS(=O)(=O)c1ccc(-n2nncc2C23CC4CC(CC(C4)C2)C3)cc1 -2.1%
COC(=O)C1=C(N)Oc2cc(C)n(CC3CCCO3)c(=O)c2C1c1ccc(Cl)cc1 (configuration not stated) -2.1%
c1cn(-c2ncnc3sc4c(c23)CCCC4)cn1 -0.8%
O=C(NCc1ccccc1)c1c[nH]c2ccc(S(=O)(=O)Nc3ccc4c(c3)OCCO4)cc2c1=O -3.6%
O=C(Nn1c(C2CCC2)nc2ccccc2c1=O)C1CCC1 -9%
Cn1c(=O)[nH]c(=O)c2c1nc(Br)n2Cc1ccccc1F -3.5%
CC(=O)c1ccc(OCC(O)CN2CCN(c3ccccn3)CC2)cc1 (configuration not stated) -0.7%
CC1=CC(C)(C)N2C(=O)C3(C(C#N)=C(N)Oc4cc(O)ccc43)c3cccc1c32 (configuration not stated) -2.9%
O=C(Nc1ccc2c(c1)OCO2)c1cnn2c(C(F)(F)F)cc(-c3ccco3)nc12 1%
COc1ccc(NC(=O)c2cnn3c(C(F)(F)F)cc(-c4ccco4)nc23)cc1OC 12%
COc1ccccc1N1CCN(C(=O)C(C)N(c2ccc(C)c(C)c2)S(C)(=O)=O)CC1 (configuration not stated) -2%
COCCNC(=O)Cn1nc(C(F)(F)F)c(Br)c1C -0.1%
CC1CCC(NC(=O)CN2CCCN(Cc3ccc(F)cc3Cl)C2=O)CC1 (configuration not stated) -0.5%
